PubChem BioAssay (NCI)
The panel holds about 83,000 compounds, 20% with a hit somewhere; the sample as a whole holds those more often.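 Single-concentration screen, 48 h exposure, 96-well plates. Endpoint: percent growth. Below 10 = active.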 Values without a mark were called inactive. Calls of active or inactive are those of the source.

What was measured:
Test in all cases: NCI-60 one-dose screen, 48 h (100 = growth as untreated, 0 = no growth, -100 = all killed)
Details in all cases: 10 µM unless noted
DU-145 prostate = tested on: DU-145 prostate
K-562 leukemia = tested on: K-562 leukemia
MALME-3M melanoma = tested on: MALME-3M melanoma
MDA-MB-231 breast = tested on: MDA-MB-231 breast
RXF 393 renal = tested on: RXF 393 renal
SF-268 CNS = tested on: SF-268 CNS
SF-295 CNS = tested on: SF-295 CNS
SF-539 CNS = tested on: SF-539 CNS
UACC-257 melanoma = tested on: UACC-257 melanoma
M14 melanoma = tested on: M14 melanoma
HCT-15 colon = tested on: HCT-15 colon
HT29 colon = tested on: HT29 colon
SNB-75 CNS = tested on: SNB-75 CNS
SNB-19 CNS = tested on: SNB-19 CNS
U251 CNS = tested on: U251 CNS
PC-3 prostate = tested on: PC-3 prostate
SK-MEL-5 melanoma = tested on: SK-MEL-5 melanoma
UACC-62 melanoma = tested on: UACC-62 melanoma
LOX IMVI melanoma = tested on: LOX IMVI melanoma
SK-MEL-28 melanoma = tested on: SK-MEL-28 melanoma

SMILES | growth (DU-145 prostate) | growth (K-562 leukemia) | growth (MALME-3M melanoma) [%] | growth (MDA-MB-231 breast) [%] | growth (RXF 393 renal) | growth (SF-268 CNS) [%] | growth (SF-295 CNS) | growth (SF-539 CNS) | growth (UACC-257 melanoma) | growth (M14 melanoma) | growth (HCT-15 colon) | growth (HT29 colon) | growth (SNB-75 CNS) [%] | growth (SNB-19 CNS) [%] | growth (U251 CNS) [%] | growth (PC-3 prostate) [%] | growth (SK-MEL-5 melanoma) | growth (UACC-62 melanoma) [%] | growth (LOX IMVI melanoma) | growth (SK-MEL-28 melanoma) [%]
CCN(CC)CCCC(C)Nc1c2ccc(C)cc2nc2ccc(OC)cc12 (stereo not given) | 4.05% (active) | 4.22% (active) | 53.3 | 41.9 | 23.7% | 39.4 | 8.67% (active) | 10.2% | -76% (active) | -10.2% (active) | 18.2% | -26.1% (active) | 41 | 43.7 | 31.2 | 30.9 | 82.1% | 74.4 | -70.8% (active) | 62.1
Cc1ccc(-c2cc(O)c(-c3ccc(C)cc3C)cc2O)c(C)c1 | 80% | 25.8% | 115 | 58.2 | 67.5% | 57.4 | 65.7% | 47.8% | 79% | 66.8% | 29.5% | 42.3% | 45.9 | 71.9 | 38.2 | 52.1 | 12.4% | 54.8 | 33.4% | 85.2
NC(=O)c1cccc(-c2ccc(S(=O)(=O)Nc3ccc4c(c3)N(C(=O)C3CC3)CCC4)cc2)c1 | 76.3% | 25.6% | 39.1 | 46.2 | 47.7% | 48.8 | 18% | 26.3% | 46.2% | 95.5% | 91.9% | 13.6% | 11.9 | 48.3 | 31.3 | 40 | 11.4% | 26.7 | 41.6% | 51.7
O=C(Nc1cccc(C2=NCCN2)c1)c1cccc(C(=O)Nc2cccc(C3=NCCN3)c2)c1 | 107% | 96.6% | 97.1 | 101 | 102% | 96.4 | 99% | 95.7% | 95.8% | 99% | 97.6% | 110% | 86.2 | 98 | 101 | 99 | 99.1% | 94.3 | 91.4% | 102
OC(c1ccc(Cl)cc1)(c1ccc(Cl)cc1)C(O)(c1ccc(Cl)cc1)c1ccc(Cl)cc1 | 61.3% | 32.4% | 70.9 | 39.8 | 16.2% | 38.9 | -2.57% (active) | 87.2% | 64.7% | 35.6% | 33.8% | 24% | 27.8 | 40.5 | 46.6 | 33.5 | 71.7% | 50.8 | 11.2% | 73.7
CCOC(=O)n1cc(C2=C(c3ccc(OC)c(OC)c3)COC2=O)c2ccccc21 | -7.55% (active) | 9.56% (active) | 45 | 13.5 | -4.89% (active) | 28.2 | 16.2% | -15% (active) | 91.2% | 54.6% | 7.9% (active) | 1.19% (active) | 13.9 | 32.6 | 23.6 | 12 | -38.9% (active) | 32.9 | 39.1% | 63.8
CCCCC1COc2cccc3c2N1C=C/C3=C\C(=O)n1ccc2ccccc21 (stereo not given) | 99.1% | 19.2% | 69.3 | 85.1 | 87% | 94.5 | 80.7% | 97.2% | 85.6% | 56% | 47.6% | 43.9% | 14.5 | 84.9 | 76.5 | 65.9 | 78.5% | 56.3 | 76% | 92.5
